Assay results as given in PubChem BioAssay (Tox21).
Inconclusive results are not listed. The source made the active and inactive calls. Unless noted, the call rests on the fitted dose curve; in most records, active means well fitted curve in the direction sought with a large enough effect in the repeat runs; inconclusive means weak or mixed curves; inactive means no such curve, though single readings can be large; an effect the other way counts as inactive or inconclusive.

Legend:
[1] = qHTS assay to identify small molecule agonists of H2AX (AID 1224845; active means well fitted activation curve with a large enough effect in the signal ratio in the repeat runs, not every such curve was filed as active; the % refers to the signal ratio; further: potency means the concentration at half of the fitted maximal effect)
In short: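 Phospho-H2AX Ser139 measured by HTRF (ex 320 nm; em 665 and 620 nm) after 24 hr antibody incubation. Compounds, 15 concentrations, 0.76% DMSO, were applied to CHO-K1 cells for 3hr at 37C before lysis.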

[2] = qHTS assay to identify small molecule agonists of the hypoxia (HIF-1) signaling pathway (AID 1224846; active means well fitted activation curve with a large enough effect in the signal ratio in the repeat runs, not every such curve was filed as active; the % refers to the signal ratio)
In short: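 Measured by blue/green FRET after loading CCF4-AM: beta-lactamase expressed from a hypoxia response element in ME-180 cells. Test agents were delivered in DMSO and left 17 hrs; cells had been plated 5 hrs earlier in low-serum (0.5% dialyzed FBS) medium.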

[3] = qHTS assay to identify small molecule agonists of H2AX - cell viability counter screen (AID 1224847; calls by dose curve;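 further: wild-type CHO-K1 cells; top concentration of the series differs between compounds; nearly all actives have a fitted effect of over 30% in size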)
In short: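 After overnight plating of 1000 CHO-K1 cells per well, a 15-concentration compound series was applied for 3 hr at 37C. Luminescence from CellTiter-Glo, read following 30 min at room temperature, reflected cell viability.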

[4] = qHTS assay to identify small molecule antagonists of the estrogen related receptor (ERR) signaling pathway from Tox21 library (AID 1224848); further: nearly all actives have a fitted effect of over 50% in size; further: potency means the concentration at half of the fitted maximal effect
In short: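 Antagonist-mode screen of the Tox21 10K library in an NTP-provided ERR reporter cell line; 18 h compound exposure at 37 C, luminescence measured with ONE-Glo.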

[5] = qHTS RealTime-Glo MT Cell Viability Assay in HepG2 cells - 24 hour (AID 1224867); further: nearly all actives have a fitted effect of over 50% in size
In short: (§1)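 Real-time, nonlytic viability: 600 HepG2 cells/well mixed with NanoLuc enzyme plus prosubstrate; 5 h settle, compound (DMSO) added by pintool; luminescence monitored over 40 h at 37 C.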

[6] = qHTS RealTime-Glo MT Cell Viability Assay in HepG2 cells - 40 hour (AID 1224870); further: nearly all actives have a fitted effect of over 50% in size
In short: (§2)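 Real-time viability: cells seeded at 600 per well together with NanoLuc and cell-permeant prosubstrate, compounds added after 5 h incubation. Luminescence tracked at 0, 8, 16, 24, 32 and 40 h of exposure.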

[7] = A CellTox Green Cytotoxicity Assay to monitor cytotoxicity in HEK293 cells - 40 hour (AID 1224871); further: nearly all actives have a fitted effect of over 45% in size; further: potency means the concentration at half of the fitted maximal effect
In short: (§3)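 Each value comes from one timepoint of a single continuous run in which HEK293 cells with CellTox Green were exposed to compound for up to 40 h at 37 C, dye fluorescence rising with cell death.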

[8] = qHTS RealTime-Glo MT Cell Viability Assay in HEK293 cells - 16 hour (AID 1224872); further: top concentration of the series differs between compounds; nearly all actives have a fitted effect of over 50% in size
In short: (§4)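 Cells + reagent dispensed (600 cells/well, HEK293) → 5 h at 37 C/5% CO2 → 23 nL compound in DMSO pinned → 40 h at 37 C → luminescence read at 0, 8, 16, 24, 32, 40 h.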

[9] = qHTS RealTime-Glo MT Cell Viability Assay in HepG2 cells - 8 hour (AID 1224873); further: nearly all actives have a fitted effect of over 55% in size
In short: as §2

[10] = A CellTox Green Cytotoxicity Assay to monitor cytotoxicity in HEK293 cells - 24 hour (AID 1224875); further: nearly all actives have a fitted effect of over 45% in size; further: potency means the concentration at half of the fitted maximal effect
In short: as §3

[11] = A CellTox Green Cytotoxicity Assay to monitor cytotoxicity in HepG2 cells - 16 hour (AID 1224876); further: nearly all actives have a fitted effect of over 45% in size
In short: (§5)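 Continuous culture of HepG2 cells with a membrane-impermeant DNA dye; rising fluorescence marks dead cells. Compound exposure lasted up to 40 h at 37 C, with reads every 8 h from 0 h.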

[12] = qHTS RealTime-Glo MT Cell Viability Assay in HepG2 cells - 32 hour (AID 1224877); further: nearly all actives have a fitted effect of over 55% in size
In short: as §1

[13] = A CellTox Green Cytotoxicity Assay to monitor cytotoxicity in HepG2 cells - 24 hour (AID 1224878); further: nearly all actives have a fitted effect of over 45% in size
In short: as §5

[14] = A CellTox Green Cytotoxicity Assay to monitor cytotoxicity in HepG2 cells - 40 hour (AID 1224879); further: nearly all actives have a fitted effect of over 40% in size; further: potency means the concentration at half of the fitted maximal effect
In short: as §5

[15] = qHTS RealTime-Glo MT Cell Viability Assay in HEK293 cells - 0 hour (AID 1224880)
In short: (§6)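 qHTS format; HEK293 cells with NanoLuc/prosubstrate reagent, 37 C/5% CO2 for 5 h pre-dosing; compounds 23 nL in DMSO; luminescence at each time point reflects viable cells.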

[16] = qHTS RealTime-Glo MT Cell Viability Assay in HEK293 cells - 32 hour (AID 1224868)
In short: as §4

[17] = A CellTox Green Cytotoxicity Assay to monitor cytotoxicity in HEK293 cells - 0 hour (AID 1224869); further: nearly all actives have a fitted effect of over 50% in size
In short: as §3

[18] = qHTS RealTime-Glo MT Cell Viability Assay in HEK293 cells - 40 hour (AID 1224874); conditions: RealTime-Glo luminescence; max response: hits give low values; further: nearly all actives have a fitted effect of over 50% in size
In short: as §6

[19] = qHTS assay to identify small molecule agonists of the hypoxia (HIF-1) signaling pathway - cell viability counter screen (AID 1224844; calls by dose curve; further: nearly all actives have a fitted effect of over 50% in size)
In short: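 Luminescent ATP content (CellTiter-Glo, 30 min, room temperature) served as the viability measure in HRE-bla ME-180 cells exposed to compounds for 17 hrs in low-serum medium (0.5% dialyzed FBS).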

[20] = qHTS assay to identify small molecule agonists of the estrogen related receptor (ERR) signaling pathway from Tox21 library (AID 1224849; calls by dose curve; further: nearly all actives have a fitted effect of over 15% in size); conditions: ERR reporter cell line, ONE-Glo luciferase, 18 h; at 92.4 µM (top of the series) unless noted
In short: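 We plated ERR reporter cells, waited 6 h, added compounds in DMSO by pin tool and incubated them 18 h at 37 C. ONE-Glo was then added and luminescence read after 30 min.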
On the % scale 0 is the no-effect control and ±100 the full control effect.

CCCCc1ccc2nc(NC(=O)OC)[nH]c2c1
inactive: Potency [1] | outcome [2] | Potency [3] | Potency [4] | Potency [5] | Potency [6] | Potency [7] | Potency [8] | outcome [9] | Potency [10] | Potency [11] | Potency [12] | Potency [13] | outcome [15]
active: Potency [14] 0.338 µM

O=C(CC(=O)C(F)(F)F)c1ccccc1
inactive: Potency [1] | Potency [3] | Potency [4] | Potency [5] | Potency [16] | Potency [17] | Potency [6] | Potency [7] | Potency [8] | outcome [9] | max response [18] -4.62% | Potency [10] | Potency [12] | Potency [13] | Potency [14] | outcome [15]

CCNCCO
inactive: Potency [19] | outcome [2] | Potency [3] | Potency [5] | Potency [16] | Potency [17] | Potency [6] | Potency [7] | Potency [8] | outcome [9] | Potency [10] | Potency [11] | Potency [12] | Potency [13] | outcome [15]

O=c1[nH]c(=O)n([C@H]2C[C@H](O)[C@@H](CO)O2)cc1C(F)(F)F
inactive: Potency [19] | activity change, positive = activation [20] -26.8% [at 42.5 µM] | Potency [16] | Potency [17] | Potency [6] | Potency [7] | Potency [8] | outcome [9] | max response [18] -15% | Potency [10] | Potency [11] | Potency [13] | outcome [15]
active: Potency [1] 0.196 µM | Potency [14] 19 µM

CC1(C)O[C@@H]2C[C@H]3[C@@H]4CCC5=CC(=O)CC[C@]5(C)[C@@]4(F)[C@@H](O)C[C@]3(C)[C@]2(C(=O)CCl)O1
inactive: Potency [1] | Potency [3] | Potency [5] | Potency [17] | Potency [6] | Potency [7] | Potency [8] | outcome [9] | Potency [10] | Potency [11] | Potency [12] | Potency [13] | Potency [14]

O=C1CCN(c2ccccc2)N1
active: Potency [4] 17.3 µM
inactive: Potency [19] | outcome [2] | Potency [3] | activity change, positive = activation [20] -36.4% | Potency [5] | Potency [16] | Potency [17] | Potency [6] | Potency [7] | Potency [8] | outcome [9] | max response [18] 4.28% | Potency [10] | Potency [11] | Potency [12] | Potency [13] | outcome [15]

O=Cc1ccc(O)c(O)c1O
inactive: Potency [19] | outcome [2] | Potency [3] | Potency [5] | Potency [16] | Potency [17] | Potency [6] | Potency [7] | Potency [8] | Potency [10] | Potency [11] | Potency [12] | outcome [15]

CCCCCCCCc1ccc(S(=O)(=O)O)cc1
active: Potency [7] 54.5 µM | Potency [10] 48.6 µM
inactive: Potency [1] | Potency [5] | Potency [16] | Potency [17] | Potency [6] | Potency [8] | outcome [9] | max response [18] -16.1% | outcome [15]
